Results taken from PubChem BioAssay AID1159580 (chemical genetic matrix, 2015).
About 2,000 (36%) of roughly 5,500 compounds were called active. About 18% were inconclusive and are not listed. Rule as the data show it: active = normalized growth mostly below about 0.91 (no sharp cut-off); inconclusive = no clear call, values can overlap the other calls; inactive = mostly above about 0.92. This is one part of the list.

Assay: chemical genetic growth profiling, strain panel (AID 1159580);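 also: tested at 20 µM; growth read once vehicle control cultures reached saturation at 30 °C; 1 = growth at the plate median or of vehicle wells; lower values mean less growth of the strain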
Details: S. cerevisiae deletion strains, growth OD
[1] = locus YHR030C, strain SLT2, active compounds read low
[2] = locus YHR079C, strain IRE1, active compounds read low
[3] = locus YJL095W, strain BCK1, active compounds read low
[4] = locus YJR066W, strain TOR1, active compounds read low
[5] = locus YLR113W, strain HOG1, active compounds read low
[6] = locus YNL183C, strain NPR1, active compounds read low
[7] = locus YOR231W, strain MKK1, active compounds read low
[8] = locus YPL256C, strain CLN2, active compounds read low

Measured: normalized growth

C[N+](C)(C)CCO
inactive: locus YAL040C, strain CLN3, active compounds read low 1.04 | locus YCL061C, strain MRC1 (second series), active compounds read low 1.02 | locus YDR150W, strain NUM1, active compounds read low 1.05 | locus YER002W, strain NOP16, active compounds read low 0.998 | locus YGR229C, strain SMI1, active compounds read low 1.06 | locus YMR263W, strain SAP30, active compounds read low 1.01 | locus YNL175C, strain NOP13, active compounds read low 1.02 | locus YNL197C, strain WHI3, active compounds read low 0.996 | locus YNL224C, strain SQS1, active compounds read low 1.01 | locus YOR083W, strain WHI5 (second series), active compounds read low 1.08
active: locus YJR075W, strain HOC1, active compounds read low 1.09 [resistant]

O=P(O)(O)C(O)(Cc1cccnc1)P(=O)(O)O
inactive: [1] 0.969 | [2] 0.963 | [3] 0.969 | [4] 0.936 | [5] 0.919 | [6] 0.897 | [7] 0.966 | [8] 0.933

O=C(Nc1ccc(C(=O)O)c(O)c1)c1ccccc1
inactive: locus YAL021C, strain ccr4, active compounds read low 0.968 | locus YAL026C, strain drs2, active compounds read low 0.982 | locus YAL030W, strain snc1, active compounds read low 0.952 | locus YBL061C, strain skt5, active compounds read low 0.977 | locus YBR009C, strain hhf1, active compounds read low 0.97 | locus YBR023C, strain chs3, active compounds read low 0.991 | locus YBR171W, strain sec66, active compounds read low 0.968 | locus YBR231C, strain swc5, active compounds read low 0.972 | locus YBR279W, strain paf1, active compounds read low 0.989 | locus YCL011C, strain gbp2, active compounds read low 0.979 | locus YCL016C, strain dcc1, active compounds read low 0.979 | locus YCL061C, strain MRC1, active compounds read low 0.989 | locus YCL069W, strain vba3, active compounds read low 0.987 | locus YCR088W, strain abp1, active compounds read low 0.987 | locus YDL005C, strain med2, active compounds read low 0.978 | locus YDL040C, strain nat1, active compounds read low 0.976 | locus YDR001C, strain nth1, active compounds read low 0.964 | locus YDR069C, strain doa4, active compounds read low 0.974 | locus YDR137W, strain rgp1, active compounds read low 0.916 | locus YDR159W, strain sac3, active compounds read low 0.985 | locus YDR195W, strain ref2 0.952 | locus YDR297W, strain sur2, active compounds read low 0.976 | locus YDR334W, strain swr1, active compounds read low 0.942 | locus YDR335W, strain msn5, active compounds read low 0.972 | locus YDR392W, strain spt3, active compounds read low 0.986 | locus YEL003W, strain gim4, active compounds read low 0.974 | locus YEL037C, strain rad23, active compounds read low 0.992 | locus YEL061C, strain CIN8 (second series), active compounds read low 0.976 | locus YER015W, strain faa2, active compounds read low 0.968 | locus YER016W, strain bim1, active compounds read low 0.979 | locus YER111C, strain swi4, active compounds read low 0.992 | locus YER155C, strain BEM2 (second series), active compounds read low 0.967 | locus YFR010W, strain ubp6, active compounds read low 0.963 | locus YGL167C, strain pmr1, active compounds read low 0.989 | locus YGL173C, strain kem1, active compounds read low 0.967 | locus YGL227W, strain vid30, active compounds read low 0.974 | locus YGL240W, strain doc1, active compounds read low 0.977 | locus YGL253W, strain hxk2, active compounds read low 0.986 | locus YHR013C, strain ard1, active compounds read low 0.962 | locus YHR027C, strain rpn1, active compounds read low 0.964 | [1] 0.937 | [2] 0.939 | locus YHR142W, strain chs7, active compounds read low 0.968 | locus YJL092W, strain hpr5, active compounds read low 0.999 | locus YJL095W, strain BCK1 (second series), active compounds read low 0.981 | [3] 0.976 | locus YJL115W, strain asf1, active compounds read low 0.974 | locus YJL129C, strain trk1, active compounds read low 0.999 | locus YJL154C, strain vps35, active compounds read low 0.965 | locus YJL164C, strain tpk1, active compounds read low 0.983 | locus YJL166W, strain qcr8, active compounds read low 0.973 | locus YJL187C, strain SWE1, active compounds read low 0.984 | [4] 0.908 | locus YKL160W, strain elf1, active compounds read low 0.981 | locus YKR026C, strain gcn3, active compounds read low 0.99 | locus YKR091W, strain srl3, active compounds read low 0.984 | locus YLL001W, strain dnm1, active compounds read low 0.983 | locus YLL026W, active compounds read low 0.958 | locus YLL041C, strain sdh2, active compounds read low 0.979 | locus YLR027C, strain aat2, active compounds read low 0.968 | [5] 0.974 | locus YLR221C, strain rsa3, active compounds read low 0.984 | locus YLR258W, strain gsy2, active compounds read low 0.987 | locus YLR262C, strain YPT6 (second series), active compounds read low 0.938 | locus YLR320W, strain mms22, active compounds read low 0.973 | locus YLR342W, strain FKS1, active compounds read low 0.978 | locus YLR357W, strain rsc2, active compounds read low 1 | locus YLR370C, strain arc18, active compounds read low 0.975 | locus YLR384C, strain iki3, active compounds read low 0.962 | locus YML120C, strain ndi1, active compounds read low 0.986 | locus YMR058W, strain fet3, active compounds read low 0.984 | locus YMR125W, strain sto1, active compounds read low 0.984 | locus YMR129W, active compounds read low 0.989 | locus YMR205C, strain PFK2, active compounds read low 0.969 | locus YMR231W, strain pep5, active compounds read low 0.984 | locus YNL071W, strain lat1, active compounds read low 0.978 | [6] 0.92 | locus YNL209W, strain ssb2, active compounds read low 0.957 | locus YNL248C, strain rpa49, active compounds read low 0.986 | locus YNL322C, strain KRE1 (second series), active compounds read low 0.97 | locus YNR049C, strain mso1, active compounds read low 0.967 | locus YOR001W, strain rrp6, active compounds read low 0.982 | locus YOR070C, strain gyp1, active compounds read low 0.976 | locus YOR080W, strain dia2, active compounds read low 0.975 | locus YOR083W, strain WHI5, active compounds read low 0.984 | locus YOR106W, strain vam3, active compounds read low 0.989 | [7] 0.941 | locus YOR265W, strain rbl2, active compounds read low 0.988 | locus YOR270C, strain vph1, active compounds read low 0.972 | locus YOR290C, strain snf2, active compounds read low 0.99 | locus YPL051W, strain arl3, active compounds read low 0.981 | locus YPL078C, strain atp4, active compounds read low 0.97 | locus YPL106C, strain sse1, active compounds read low 0.918 | locus YPL240C, strain hsp82, active compounds read low 0.982 | [8] 0.963

O=S(=O)(NC(=S)Nc1ccc(Cl)c(Cl)c1)c1ccccc1
inactive: locus YAR019C, strain CDC15, active compounds read low 1.01 | locus YBL105C, strain PKC1, active compounds read low 1.01 | locus YBR135W, strain CKS1, active compounds read low 0.997 | locus YBR136W, strain MEC1, active compounds read low 1 | locus YBR160W, strain CDC28, active compounds read low 1 | locus YDL017W, strain CDC7, active compounds read low 1.01 | locus YDL028C, strain MPS1, active compounds read low 1 | locus YDL101C, strain DUN1, active compounds read low 1.01 | locus YDL108W, strain KIN28, active compounds read low 1 | locus YDL132W, strain cdc53, active compounds read low 0.993 | locus YDL214C, strain PRR2, active compounds read low 1.02 | locus YDR052C, strain DBF4, active compounds read low 1.01 | locus YDR054C, strain cdc34, active compounds read low 1.01 | locus YDR226W, strain ADK1, active compounds read low 0.991 | locus YDR477W, strain SNF1, active compounds read low 1.02 | locus YER123W, strain YCK3, active compounds read low 1 | locus YER133W, strain GLC7, active compounds read low 1.01 | locus YFL009W, strain cdc4, active compounds read low 1.01 | locus YFL029C, strain CAK1, active compounds read low 1 | locus YFR003C, strain YPI1, active compounds read low 1 | locus YFR019W, strain FAB1, active compounds read low 1 | locus YFR028C, strain CDC14, active compounds read low 1 | locus YGR040W, strain KSS1, active compounds read low 1.01 | locus YGR052W, strain FMP48, active compounds read low 1.12 | locus YGR092W, strain DBF2, active compounds read low 0.988 | [1] 1.1 | [2] 1 | locus YHR082C, strain KSP1, active compounds read low 1.09 | locus YHR205W, strain SCH9, active compounds read low 0.995 | locus YIL147C, strain SLN1, active compounds read low 1 | [3] 1.05 | locus YJL128C, strain PBS2, active compounds read low 0.995 | locus YJL157C, strain FAR1, active compounds read low 1.01 | locus YJR016C, strain ILV3, active compounds read low 0.995 | locus YJR066W, strain TOR1 (second series), active compounds read low 0.992 | [4] 1.13 | locus YKL048C, strain ELM1, active compounds read low 1.02 | locus YKL067W, strain YNK1, active compounds read low 0.995 | locus YKL101W, strain HSL1, active compounds read low 1 | locus YKL193C, strain SDS22, active compounds read low 1 | locus YKL203C, strain TOR2, active compounds read low 1.07 | [5] 1.03 | locus YLR133W, strain CKI1, active compounds read low 1.01 | locus YLR403W, strain SFP1, active compounds read low 1.02 | locus YML070W, strain DAK1, active compounds read low 0.999 | locus YMR001C, strain CDC5, active compounds read low 1 | locus YMR205C, strain PFK2 (second series), active compounds read low 1 | locus YMR277W, strain FCP1, active compounds read low 1 | locus YNL006W, strain LST8, active compounds read low 0.984 | locus YNL020C, strain ARK1, active compounds read low 1 | locus YNL161W, strain CBK1, active compounds read low 0.996 | [6] 0.986 | locus YNL207W, strain RIO2, active compounds read low 1.01 | locus YNL222W, strain SSU72, active compounds read low 0.995 | locus YNL307C, strain MCK1 (second series), active compounds read low 0.987 | locus YOL078W, strain AVO1, active compounds read low 1 | locus YOL136C, strain PFK27, active compounds read low 1 | locus YOR061W, strain CKA2, active compounds read low 1.02 | locus YOR119C, strain RIO1, active compounds read low 1.13 | [7] 1.02 | locus YOR329C, strain SCD5, active compounds read low 1.01 | locus YPL031C, strain PHO85, active compounds read low 1.02 | locus YPL153C, strain RAD53, active compounds read low 1 | locus YPL204W, strain HRR25, active compounds read low 0.999 | locus YPL209C, strain IPL1, active compounds read low 0.996 | [8] 1.01 | locus YPR025C, strain CCL1, active compounds read low 0.998 | locus YPR106W, strain ISR1, active compounds read low 1.01 | locus YPR111W, strain DBF20, active compounds read low 0.994 | strain NNK1, active compounds read low 1 | strain TSCII, active compounds read low 0.999
